Source: PubChem BioAssay (NCI)
About 79,000 compounds went through this panel and 15% of them were active in at least one assay; those are over-represented in the sample as a whole. Cut-off read from the data, not from the text of the source: active = growth inhibition above about 70%; inactive = the rest.

Key:
[1] = NCI Yeast Anticancer Drug Screen. Data for the rad50 strain (AID 155);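 note: 0% = growth of vehicle-only cultures of the same strain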; conditions: S. cerevisiae rad50 strain growth inhibition, hits give high values; at 50.0 µM unless noted
Summary of the method: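 Relative growth inhibition (compound vs vehicle) was measured in yeast with a defined repair-gene alteration.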

[2] = NCI Yeast Anticancer Drug Screen. Data for the mec2-1 strain (AID 157); conditions: S. cerevisiae mec2-1 strain, hits give high values; at 50.0 µM unless noted
Summary of the method: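 Cells of the genetically defined mec2-1 yeast strain are incubated with test compound. Inhibition of growth is calculated against vehicle-treated controls.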

[3] = NCI Yeast Anticancer Drug Screen. Data for the sgs1 mgt1 strain (AID 161);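 note: 0% = growth of cultures given vehicle only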; conditions: S. cerevisiae sgs1 mgt1 strain, hits give high values; at 50.0 µM unless noted
Summary of the method: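 Genetically altered yeast, compound exposure, growth inhibition relative to vehicle.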

[4] = NCI Yeast Anticancer Drug Screen. Data for the cln2 rad14 strain (AID 165);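 note: 0% = growth equal to vehicle treated cultures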; conditions: S. cerevisiae cln2 rad14 strain, hits give high values; at 50.0 µM unless noted
Summary of the method: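 The screen exposed genetically defined yeast (cln2 rad14) to test compounds and scored growth inhibition relative to vehicle-treated controls.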

[5] = NCI Yeast Anticancer Drug Screen. Data for the bub3 strain (AID 167); conditions: S. cerevisiae bub3 mutant strain, hits give high values; at 50.0 µM unless noted
Summary of the method: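 Screening used yeast with an engineered genetic alteration affecting cell cycle control. Compound-exposed cultures were compared with vehicle cultures, and reduced growth was taken as inhibition.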

[6] = NCI Yeast Anticancer Drug Screen. Data for the mlh1 rad18 strain (AID 175); conditions: S. cerevisiae mlh1 rad18 strain growth inhibition, hits give high values; at 50.0 µM unless noted
Summary of the method: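 Compound-treated yeast growth, normalised to vehicle controls. Strain bears defined DNA repair mutations.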

Measured: growth inhibition

ClC1=C(Cl)C(Cl)(Cl)c2c3c(c4c(c21)C(Cl)(Cl)C(Cl)=C4Cl)C(Cl)(Cl)C(Cl)=C3Cl
inactive: [1] -0.6% | [2] 17.1% | [3] 5.15% | [4] -53.8% | [5] 9.1% | [6] 7.45%

CC1=C(C(=O)Nc2cc(=O)n(C)c(=O)n2C)C(c2ccco2)C(C(=O)Nc2cc(=O)n(C)c(=O)n2C)=C(C)N1
inactive: [1] -0.5% | [2] 17.9% | [3] -10.9% | [4] 13.3% | [5] -4.6% | [6] -0.4%

CN=C1CC2c3cc(OC)c(OC)cc3CCN2C2=C1C(=O)CC(C)(C)C2 (stereo not given)
inactive: [1] 17.1% | [2] 18.5% | [3] 15.1% | [4] -19% | [5] 36.4% | [6] 16.6%

COC(=O)C(=O)C1CCc2ccc3ccccc3c2C1=O (stereo not given)
inactive: [1] -5.8% | [2] 2.3% | [3] 24.2% | [4] -4.65% | [5] 2.3% | [6] 38.5%

c1ccc(CCCNc2nnnc3ccccc23)cc1
inactive: [1] -9.3% | [2] -36.1% | [3] -10.8% | [4] -19.2% | [5] -57.2% | [6] -4.4%

Nc1nc(N)c(CCCCc2ccccc2)c(Cc2ccccc2)n1
inactive: [1] -10.2% | [2] -10.5% | [3] -2% | [4] -40% | [5] 3.7% | [6] -7.4%

CC1(C)CSCC(C)(C)C(=N/N)/C1=N\N
inactive: [1] 6.95% | [2] 22.7% | [3] -8.35% | [4] 4.35% | [5] -33% | [6] -41.3%

OCCCNCc1ccccn1
inactive: [1] 7.25% | [2] -13.7% | [3] -20.4% | [4] 22.2% | [5] -12.2% | [6] -16.6%

COc1cccc(C2c3cc4c(cc3OC(C)(O)C2C)OCO4)c1O (stereo not given)
inactive: [1] -4.7% | [2] -3.75% | [3] -0.25% | [4] -24.8% | [5] 1.65% | [6] -9.9%

COc1cccc(N)c1N
inactive: [1] 21.4% | [2] -15.2% | [3] -3.6% | [4] 4.6% | [5] -16.9% | [6] -9.2%

CC(C)(C)CNCCO
inactive: [1] -2.45% | [2] -23.4% | [3] -2% | [4] -7.5% | [5] -7.55% | [6] -6.3%

CCCOCC[N+](C)(C)C
inactive: [1] 1.65% | [2] -21.9% | [3] 8.65% | [4] -34.5% | [5] -8.9% | [6] -8.9%

COc1ccc(-c2oc(=O)cc(-c3ccccc3)c2-c2ccccc2)cc1
inactive: [1] 22.6% | [2] -11.6% | [3] 16.2% | [4] 4.2% | [5] -3.55% | [6] 14.7%

CCCCCCCCCCCCCOc1ccc(S(=O)(=O)/N=C(\N)NC(N)=NCCCCCCCCCCCC)cc1
inactive: [1] 2.9% | [2] 12.4% | [3] -2.8% | [4] -1.55% | [5] -4.95% | [6] 8.05%

C=CCNc1nc(Cl)nc2c1cnn2C
inactive: [1] 13.3% | [2] -3% | [3] -2.95% | [4] -21.3% | [5] 8.55% | [6] -5.15%

COCN1C(=N)C(C(=O)OC(C)(C)C)=C2C=C(O)C=CC21C (stereo not given)
inactive: [1] -4.5% | [2] 14.7% | [3] -23.4% | [4] 9.1% | [5] 22.2% | [6] 2.55%

CC(=O)Oc1ccccc1C(=O)N(N)CCSc1ccc(Cl)cc1
inactive: [1] -0.45% | [2] 1.15% | [3] 11.2% | [4] -32.2% | [5] -12.5% | [6] -1%

O=C(Nc1ccccc1C(F)(F)F)C(c1ccccc1)c1ccccc1
inactive: [1] 19.5% | [2] 12.2% | [3] 8.15% | [4] 9.55% | [5] 10.8% | [6] 3.35%

C/C(=N\NC(N)=O)C1(O)CCCCC1
inactive: [1] -15.3% | [2] -26.7% | [3] -17.3% | [4] 4.45% | [5] -19.1% | [6] -11%

O=C(CN1CCCCCC1)Nc1ccc2c(c1)C(=O)c1ccc(NC(=O)CN3CCCCCC3)cc1C2=O
inactive: [1] -12.3% | [2] 37.8% | [3] 51.1% | [4] 38.6% | [5] 8.95% | [6] 36.4%
